# The panel holds about 79,000 compounds, 15% with a hit somewhere; the sample as a whole holds those more often. Values without a mark were called inactive. Active and inactive are the calls of the source. Cut-off read from the data, not from the text of the source: active = growth inhibition above about 70%; inactive = the rest. Where a SMILES comes first, the peptide text is derived from it. Bridges are numbered along the chain shown (N, C = ends). [ ]: non-standard residue; d: D form. NMeV = CN[CH](C(=O)O)C(C)C; Sar = CNCC(=O)O
# Tests used:
# [1] = NCI Yeast Anticancer Drug Screen. Data for the rad50 strain (AID 155);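 note: 0% = growth of vehicle-only cultures of the same strain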; details: S. cerevisiae rad50 strain growth inhibition, hits give high values
# Procedure, shortened: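 Relative growth inhibition (compound vs vehicle) was measured in yeast with a defined repair-gene alteration.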
# [2] = NCI Yeast Anticancer Drug Screen. Data for the mec2-1 strain (AID 157); details: S. cerevisiae mec2-1 strain, hits give high values
# Procedure, shortened: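 Mutant yeast (mec2-1) grown with compound; growth inhibition relative to vehicle control reported.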
# [3] = NCI Yeast Anticancer Drug Screen. Data for the sgs1 mgt1 strain (AID 161);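 note: 0% = growth of cultures given vehicle only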; details: S. cerevisiae sgs1 mgt1 strain, hits give high values
# Procedure, shortened: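 Growth of a repair-deficient yeast mutant was monitored after compound treatment and expressed as inhibition relative to vehicle-treated cultures.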
# [4] = NCI Yeast Anticancer Drug Screen. Data for the cln2 rad14 strain (AID 165);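 note: 0% = growth equal to vehicle treated cultures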; details: S. cerevisiae cln2 rad14 strain, hits give high values
# Procedure, shortened: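 Readout is yeast growth inhibition versus vehicle-treated controls, using a strain with cln2 and rad14 alterations exposed to compound.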
# [5] = NCI Yeast Anticancer Drug Screen. Data for the bub3 strain (AID 167); details: S. cerevisiae bub3 mutant strain, hits give high values
# Procedure, shortened: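 Screening used yeast with an engineered genetic alteration affecting cell cycle control. Compound-exposed cultures were compared with vehicle cultures, and reduced growth was taken as inhibition.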
# [6] = NCI Yeast Anticancer Drug Screen. Data for the mlh1 rad18 strain (AID 175); details: S. cerevisiae mlh1 rad18 strain growth inhibition, hits give high values
# Procedure, shortened: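 Genetically defined yeast (DNA repair-deficient) exposed to compounds; growth inhibition determined relative to vehicle.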
# [7] = at 5.0 µM (retest, dose inferred, filed as 0.5)
# [8] = at 50.0 µM (retest, dose inferred, filed as 5.0)
Compound,"growth inhibition [1, 7]","growth inhibition [1, 8]",growth inhibition ([1]; at 50.0 µM),"growth inhibition [2, 7]","growth inhibition [2, 8]",growth inhibition ([2]; at 50.0 µM),"growth inhibition [3, 7]","growth inhibition [3, 8]",growth inhibition ([3]; at 50.0 µM),"growth inhibition [4, 7]","growth inhibition [4, 8]",growth inhibition ([4]; at 50.0 µM),"growth inhibition [5, 7]","growth inhibition [5, 8]",growth inhibition ([5]; at 50.0 µM),"growth inhibition [6, 7]","growth inhibition [6, 8]",growth inhibition ([6]; at 50.0 µM)
CCCN(Cc1ccccc1)S(=O)(=O)c1ccc(C)cc1,-4%,95% (active),-14.1%,-4%,97% (active),-3.65%,-5%,95% (active),16%,-6%,93% (active),-19.5%,7%,96% (active),63.7%,-5%,96% (active),-7.75%
COC(=O)CC1SC(=S)N(Cc2ccc(Cl)cc2)C1=O (configuration not stated),-6%,80% (active),98.1% (active),-8%,61%,92.5% (active),2%,93% (active),98.5% (active),-59%,28%,55.6%,-15%,81% (active),87.5% (active),-25%,88% (active),98% (active)
CN1CCN(CCSC2Cc3cc(Cl)ccc3Sc3ccccc32)CC1 (configuration not stated),29%,29%,93% (active),5%,5%,91.8% (active),19%,19%,92% (active),1%,1%,91.6% (active),16%,16%,93.8% (active),29%,29%,92.5% (active)
CC(C)OC(=O)C1C=CCc2c(O)ccc(O)c21 (configuration not stated),8%,25%,21.2%,15%,24%,11.8%,12%,44%,61%,7%,22%,65.9%,4%,24%,52%,11%,35%,86.2% (active)
Fc1ccc(NC2=NCCN=C(Nc3ccc(F)cc3)SS2)cc1,0%,70% (active),85% (active),6%,66%,86.5% (active),4%,69%,86% (active),-9%,77% (active),69.8%,6%,76% (active),88% (active),29%,85% (active),80.8% (active)
CCCC(C(=O)OCCN1CCCC1(C)C)C1CCCC1 (configuration not stated),17%,38%,41%,10%,46%,39%,24%,58%,48%,29%,58%,70.7% (active),45%,62%,36.5%,36%,68%,40%
CC(C)C1NC(=O)C(N)C(C)OC(=O)C(C(C)C)N(C)C(=O)CN(C)C(=O)C2CCCN2C1=O (configuration not stated) (tested in a mixture with another compound) (H-TVP[Sar][NMeV]; ester 1-C; configuration not given here),21%,94% (active),89.1% (active),10%,97% (active),92.2% (active),18%,91% (active),90.3% (active),39%,95% (active),87.5% (active),16%,96% (active),90.8% (active),11%,95% (active),90.2% (active)
NC(=O)C1(Br)C=[N+](Cc2ccccc2)CCC1 (configuration not stated),0%,-2%,29.2%,3%,-3%,11.9%,-3%,-4%,11.8%,-2%,-3%,13.9%,-2%,-6%,-3.4%,2%,1%,24.4%
COc1cccc(OC)c1C(=O)/C=C/c1ccccc1,-3%,62%,66.7%,-1%,66%,45%,1%,62%,69.9%,-7%,47%,55.4%,-5%,70% (active),50.9%,1%,71% (active),79.1% (active)
CCC(=O)/C(=C\c1ccccc1)C(=O)C(C)CN(C)C (configuration not stated),9%,23%,7%,13%,16%,17.6%,12%,16%,26.6%,20%,25%,25.8%,10%,15%,33.8%,16%,24%,51.8%
C=C1CC(COc2ccc3c(C)cc(=O)oc3c2)(c2ccccc2)OC1=O (configuration not stated),32%,8%,36%,-6%,17%,27%,17%,32%,59.6%,-20%,-6%,32%,32%,30%,30.2%,-10%,22%,41.6%
CC(C)c1ccc(/C=C(\NC(=O)c2ccccc2)c2nc3ccccc3[nH]2)cc1,-2%,60%,71.2% (active),-27%,53%,86.1% (active),-2%,67%,56.5%,-7%,49%,80.4% (active),6%,71% (active),88% (active),-3%,62%,93.3% (active)
CCOC(=O)C(NC(C)=O)[CH](c1ccccc1)[Sn]([c]1ccccc1)([c]1ccccc1)[c]1ccccc1 (configuration not stated),3%,92% (active),94.4% (active),-7%,96% (active),97.5% (active),-10%,95% (active),99.1% (active),-19%,92% (active),94% (active),-13%,96% (active),96.2% (active),2%,95% (active),96.7% (active)
CC(=O)OCc1cc(=O)n(C)c2c3c4c(cc12)c(C)cc(=O)n4CO3,87% (active),99% (active),85.6% (active),69%,99% (active),88.5% (active),83% (active),99% (active),91.2% (active),79% (active),97% (active),87.4% (active),86% (active),97% (active),83.8% (active),91% (active),99% (active),89.9% (active)
C/C(=N\NC(=S)N1CCN(c2cnccn2)CC1)c1ccccn1,24%,98% (active),91.4% (active),23%,99% (active),89.9% (active),19%,99% (active),86.1% (active),10%,99% (active),88.2% (active),30%,99% (active),85.3% (active),28%,99% (active),91.7% (active)
O=C1c2ccccc2C(=O)c2cc(S(=O)(=O)Cl)ccc21,68%,99% (active),76.1% (active),97% (active),99% (active),60.9%,94% (active),98% (active),69.2%,55%,99% (active),-49.5%,98% (active),99% (active),72.5% (active),59%,99% (active),75.8% (active)
O=C(Cc1nc2ccccc2s1)Nc1cccc(C(F)(F)F)c1,41%,98% (active),92.2% (active),39%,100% (active),93.7% (active),54%,99% (active),94.7% (active),32%,98% (active),92.6% (active),35%,99% (active),92.4% (active),64%,99% (active),93% (active)
C=C1C(=O)OC(C)(C)C1c1ccc(Cl)c(Cl)c1 (configuration not stated),25%,99% (active),99.5% (active),35%,99% (active),99.8% (active),39%,99% (active),99.8% (active),18%,97% (active),99.2% (active),37%,99% (active),99.5% (active),38%,98% (active),99.7% (active)
OC/C(=C\c1ccccc1Br)c1ccccc1Br,2%,99% (active),99% (active),7%,100% (active),99.1% (active),6%,66%,99.2% (active),0%,100% (active),97.5% (active),10%,99% (active),99% (active),-10%,99% (active),99% (active)

# Source: PubChem BioAssay (NCI)
